We go through 101 compounds from ChEMBL document CHEMBL1201862, “PubChem BioAssay data set” (2004).

Screen size: about 400,000 compounds; about 2,100 (0.53%) were called active. Not shown: some 14% with an inconclusive outcome. How the calls were made is not given here. Many of the other results were omitted from the sample, so actives are more common in it than they were.

Chain of Ataxin-2 (Homo sapiens) (Q99700 whole entry): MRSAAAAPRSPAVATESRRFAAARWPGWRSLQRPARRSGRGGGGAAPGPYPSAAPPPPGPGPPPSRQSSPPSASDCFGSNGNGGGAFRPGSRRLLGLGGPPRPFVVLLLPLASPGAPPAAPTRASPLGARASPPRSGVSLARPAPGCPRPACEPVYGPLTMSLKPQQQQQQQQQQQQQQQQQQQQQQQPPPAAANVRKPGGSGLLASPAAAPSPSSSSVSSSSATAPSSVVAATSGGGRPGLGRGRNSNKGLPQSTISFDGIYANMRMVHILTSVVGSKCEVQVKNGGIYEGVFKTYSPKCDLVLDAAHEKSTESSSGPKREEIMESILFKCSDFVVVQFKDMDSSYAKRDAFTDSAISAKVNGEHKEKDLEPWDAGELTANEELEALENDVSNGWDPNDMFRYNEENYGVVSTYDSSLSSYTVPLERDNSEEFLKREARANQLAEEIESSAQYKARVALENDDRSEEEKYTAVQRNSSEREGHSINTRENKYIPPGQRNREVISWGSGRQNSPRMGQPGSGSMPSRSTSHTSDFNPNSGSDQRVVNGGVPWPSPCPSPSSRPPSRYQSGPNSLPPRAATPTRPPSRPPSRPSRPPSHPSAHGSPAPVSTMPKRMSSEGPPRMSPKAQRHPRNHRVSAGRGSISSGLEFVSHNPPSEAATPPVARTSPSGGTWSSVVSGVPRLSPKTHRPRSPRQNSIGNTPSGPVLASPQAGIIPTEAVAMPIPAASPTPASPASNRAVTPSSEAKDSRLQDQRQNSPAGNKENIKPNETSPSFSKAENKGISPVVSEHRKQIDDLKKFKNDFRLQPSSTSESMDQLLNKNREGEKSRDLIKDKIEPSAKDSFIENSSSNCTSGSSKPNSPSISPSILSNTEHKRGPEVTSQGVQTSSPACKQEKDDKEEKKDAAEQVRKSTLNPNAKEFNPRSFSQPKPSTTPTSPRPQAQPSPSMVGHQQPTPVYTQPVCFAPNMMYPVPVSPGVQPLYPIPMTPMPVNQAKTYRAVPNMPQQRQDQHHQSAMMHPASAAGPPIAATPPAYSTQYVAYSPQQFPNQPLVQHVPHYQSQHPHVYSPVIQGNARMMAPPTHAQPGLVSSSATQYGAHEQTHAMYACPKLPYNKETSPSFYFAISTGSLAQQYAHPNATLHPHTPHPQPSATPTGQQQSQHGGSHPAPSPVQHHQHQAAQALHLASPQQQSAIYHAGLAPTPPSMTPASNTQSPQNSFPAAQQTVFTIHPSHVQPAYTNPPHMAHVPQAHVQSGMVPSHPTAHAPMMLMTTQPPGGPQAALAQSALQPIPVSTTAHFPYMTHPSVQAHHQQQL

This experiment addresses Ataxin-2 (Homo sapiens) (UniProt Q99700). Nature of the experiment: qHTS for Inhibitors of ATXN expression. The class given is functional. For orientation: Quantitative high-throughput screening tests each substance at several concentrations.
In the case of `Cc1onc(-c2c(Cl)cccc2Cl)c1NC(=O)NNc1ccccn1`, the Potency entry was “inactive”. For the compound `Nc1cccc2c1C(=O)N(C(=O)c1ccc(Cl)c(S(=O)(=O)N3CCCCCC3)c1)C2=O`, the Potency result was “inactive”. For the compound `COc1cc(/C=C2/C(=O)c3cccc([N+](=O)[O-])c3C2=O)c(Br)cc1O`, the Potency was 22.4 µM (active). In the case of `CCOC(=O)N1CCN(CC(O)COc2cc(C)cc(C)c2)CC1` (stereo unspecified), the Potency result was “inactive”. Turning to `COc1ccc(C(=O)NCC(=O)OCC(=O)NCc2ccco2)cc1`, the Potency result is “inactive”. Consider `COc1cccc(/C=C/c2nc(C#N)c(N3CCC(C(N)=O)CC3)o2)c1`, for which the Potency entry was “inactive”. Regarding `Cc1c(CCOC(=O)C23CC4CC(CC(C4)C2)C3)sc[n+]1CC#N`, the Potency is 31.6 µM (active). For the compound `Clc1ccc(C(c2ccccc2)c2c[nH]c3ccccc23)s1` (stereo unspecified), the Potency is 31.6 µM (active). In the case of `CCc1cc(=O)oc2c(C)c(O)c(CN3CCCCC3)cc12`, the Potency result was “inactive”. In the case of `COc1cc(CNCCc2c[nH]c3ccccc23)ccc1OCc1ccc(F)cc1`, the Potency is 35.5 µM (active). The result for `CCN(CC)C(=O)c1sc2nc(-c3ccccc3)ccc2c1N` reads “inactive”. With `CC1(C)CC(NC(=O)c2ccc(Cl)c(S(=O)(=O)N(Cc3ccccc3)c3ccccc3)c2)CC(C)(C)N1` the figure was 22.4 µM (active); with `Cc1cc(C)c(OCCCCNCc2ccccc2)c(Cl)c1`, 39.8 µM (active). The result for `CC(C)(C)NC(=S)N/N=C\c1ccc(-c2ccc([N+](=O)[O-])cc2)o1` reads “inactive”; that for `CC(CCCC(C)(C)O)NC(=O)c1ccc(OC2CCN(C(=O)C3CC3)CC2)cc1` (stereo unspecified), “inactive”. On to `O=C(NCc1cccnc1)/C(=C/c1ccc(-c2ccc(Cl)cc2)o1)S(=O)(=O)c1ccccc1`, for which the Potency was 35.5 µM (active).

For `COc1ccc(C2=CC(c3ccc(C)cc3)n3nnnc3N2)cc1` (stereo unspecified), the Potency result was “inactive”. The result for `c1cc2cc(CNc3nc(NCC4CC4)nc4ccsc34)ccc2o1` reads 25.1 µM (active); that for `COc1ccc(C(C(=O)NC2CCCC2)N(C(=O)c2ccco2)c2cc3c(cc2C(C)=O)OCO3)cc1` (stereo unspecified), “inactive”; that for `Cc1ccc(S(=O)(=O)/N=C2\C=C(Nc3cccc(C(=O)O)c3)C(=O)c3ccccc32)c(C)c1`, 28.2 µM (active).

Consider `COCc1cc(C)nc2oc(C(=O)c3ccccc3)c(N)c12`, for which the Potency result was “inactive”. With `Cc1[nH]n(-c2nc(-c3ccc(Cl)cc3)cs2)c(=O)c1N=Nc1ccc(O)cc1` the figure was 26.7 µM (active); with `COc1ccccc1OCCn1c(C)c(C=O)c2ccccc21`, “inactive”. For `COc1ccc2c(c1)c(=Cc1ccc(N(C)C)cc1)c1cc(-c3ccccc3)[n+](C)n12`, the Potency is 17.8 µM (active).

On to `CCOc1ccc(-c2cnc3ccccc3n2)cc1`, for which the Potency result was “inactive”.

Take `COc1cc2oc3cc(C#Cc4ccc(N)cc4)ccc3c(=O)c2cc1OC`: the Potency result was “inactive”. On to `CCCCCCOc1ccc(/C=c2\s/c(=C(/C#N)C(=O)NCc3ccco3)n(-c3ccccc3)c2=O)cc1`, for which the Potency entry is “inactive”. The result for `COc1ccc(CCNC(=O)c2coc(=O)c(Br)c2)cc1` reads 20 µM (active); that for `COc1ccccc1NC(=O)N1CCN(c2ccc3nnc(-c4ccc(F)cc4)n3n2)CC1`, 25.1 µM (active). With `COCc1cc(C)nc(SCC(=O)Oc2ccc(Cl)cc2)c1C#N` the entry was “inactive”; with `Cc1ccc(S(=O)(=O)N2CCN(CC(=O)N3CCCC3)CC2)c(C)c1`, “inactive”; with `CN1CCCC(OC(=O)c2cc(Cl)cc(Cl)c2)C1` (stereo unspecified), “inactive”. `Cc1cccc(NC(=O)c2cc(Cl)nc3ccccc23)n1`: the Potency result was “inactive”. With `CC(C)C[C@@H](COCc1ccc(Cl)cc1)N1CCN(C(=O)c2ccc(C(F)(F)F)cc2)CCC1=O` the figure was 31.6 µM (active); with `Cc1cccc(-n2c(SCC(N)=O)nc3c(oc4ccccc43)c2=O)c1`, 20 µM (active); with `CCC(C)N1C(=O)S/C(=C/c2ccc(N3CCOCC3)cc2C)C1=O` (stereo unspecified), “inactive”. The result for `CC(C)CN(CC(C)C)S(=O)(=O)c1ccc(C(=O)Nc2sc3c(c2C(N)=O)CC(C)(C)NC3(C)C)cc1` reads “inactive”; that for `CC1=C(C(=O)Nc2ccccn2)C(c2cn(C)nc2C)C2=C(O)CCCC2=N1` (stereo unspecified), “inactive”. The result for `O=C(CSc1ccccc1)NCCc1ccc(F)cc1` reads “inactive”; that for `Cc1c(Cl)cccc1NC(=O)CN1CCN(CCNC=C2C(=O)CC(c3ccccc3)CC2=O)CC1` (stereo unspecified), “inactive”; that for `C=C1C(=O)[C@]23C[C@H]1CCC2[C@@]1(C)C(C[C@@H]3O)[C@](C)(C(=O)OC)CC[C@@H]1O` (stereo partly specified), 35.5 µM (active).

In the case of `Cc1ccc(C(=O)C(C(=O)/C=C/c2ccccc2)=C2SCCCS2)cc1`, the Potency was 25.1 µM (active).

On to `CCOC(=O)c1cc2c(=O)n3ccccc3nc2n(CCCOC)/c1=N\C(=O)C(C)Oc1ccccc1` (stereo unspecified), for which the Potency result was “inactive”. With `CCC[C@@H](CN[C@@H](CNC)[C@H](C)CC)NCC1CCC(C(C)(C)C)CC1` (stereo partly specified) the figure was 35.5 µM (active). `Cc1cc(S(=O)(=O)N2CCCC2)ccc1OCC(=O)Nc1ccc(C(N)=O)cc1`: the Potency entry was “inactive”. On to `C=CCn1c(S)nnc1-c1oc2nc(-c3ccccc3)cc(-c3ccccc3)c2c1N`, for which the Potency result is “inactive”. Take `CN(C)c1ccc(/C=N/CCc2ccc(S(N)(=O)=O)cc2)cc1`: the Potency entry was “inactive”. The result for `O=C(c1ccco1)N1CCN(c2c(O)nc3ccc(Cl)cc3c2-c2ccccc2)CC1` reads 28.2 µM (active). As for `COCCCn1c(=N)c(C(=O)NCC2CCCO2)cc2c(=O)n3ccccc3nc21` (stereo unspecified), the Potency result was “inactive”. As to `Cc1ccc([C@H]2C[C@H](O)[C@@H](n3cc(C4CC4)nn3)CN2Cc2cccs2)cc1`, the Potency was 35.5 µM (active). The result for `COC(=O)Cc1c(C)c2ccc3c(c2oc1=O)CN(Cc1ccc(Cl)cc1)CO3` reads “inactive”; that for `COc1ccccc1-n1c(N)c(C(=O)NCC2CCCO2)c2nc3ccccc3nc21` (stereo unspecified), “inactive”; that for `CCOc1ccc(S(=O)(=O)Nc2cc(S(=O)(=O)N3CCOCC3)ccc2OC)cc1`, “inactive”. As to `COc1ccc(-c2nc3c(-c4ccc(Cl)cc4)cnn3cc2C)cc1F`, the Potency entry is “inactive”. The result for `CCCn1c(=N)c(S(=O)(=O)c2ccccc2)cc2c(=O)n3ccccc3nc21` reads “inactive”; that for `COc1ccc(S(=O)(=O)N(CC(=O)NCc2ccccc2)c2ccc(C)cc2)cc1OC`, 35.5 µM (active); that for `O=C(COC(=O)c1c2c(nc3ccccc13)/C(=C/c1ccco1)CC2)NC1CCCC1`, “inactive”. With `CN(/N=C/c1ccc2c(c1)OCO2)c1nc(N2CCOCC2)nc(N2CCOCC2)n1`, the Potency result is “inactive”. With `O=C1c2ccccc2S(=O)(=O)c2cc(N3CCC4(CC3)OCCO4)ccc21` the entry was “inactive”; with `O=C(CCl)Nc1cccc(Oc2ccccc2)c1`, 8.44 µM (active). With `O=C(NNC(=O)c1cc(-c2ccc(Br)cc2)nc2ccccc12)c1csc(N2CCOCC2)n1`, the Potency result is “inactive”. The result for `O=C(NCc1ccccc1)c1c(Cl)nc(Cl)c(Cl)c1Cl` reads 39.8 µM (active); that for `Cc1c(Cc2ccccc2)c(=O)oc2c(C)c(OCC(=O)Nc3ccc(C#N)cc3)ccc12`, “inactive”; that for `COc1ccc(CNC(=O)CCC(=O)c2ccccc2)cc1`, “inactive”. In the case of `Cc1ccc(NC(=O)C(Nc2cccc(C)c2)c2ccccc2)cc1` (stereo unspecified), the Potency entry was “inactive”.

With `O=C(NCCS(=O)(=O)N1CCN(c2ccccc2)CC1)C1CCCCC1`, the Potency entry is “inactive”.

On to `CC(=O)Oc1ccc2cc(-c3cccnc3)c(=O)oc2c1`, for which the Potency result was “inactive”. With `O=C(NCCCN1CCOCC1)/C(=C/c1cccnc1)NC(=O)c1ccccc1` the entry was “inactive”; with `Cc1ccc(S(=O)(=O)C(C#N)c2nc3ccccc3nc2N2CC(C)OC(C)C2)cc1C` (stereo unspecified), “inactive”. On to `CCOc1ccc2nc3ncccc3c(O)c2c1`, for which the Potency entry is “inactive”. Turning to `Cc1ccc(-n2c(S)nnc2Cn2c(C)nc3ccccc32)cc1`, the Potency result was “inactive”.

With `Cc1nn(CSc2c(F)c(F)c(F)c(F)c2F)c(C)c1[N+](=O)[O-]`, the Potency result is “inactive”. For `Nc1nc(O)nc(O)c1N=Cc1ccccc1`, the Potency entry was “inactive”. With `CNc1cc(C)c(C#N)c2nc3ccccc3n12`, the Potency entry is “inactive”. The result for `OC(C#CCN1CCCC1)(c1ccccc1)c1cccnc1` (stereo unspecified) reads “inactive”. `Cc1cc(C)nc(SC2CC(=O)N(c3ccc(C)c(C)c3)C2=O)n1` (stereo unspecified): the Potency result was “inactive”.

Take `COc1ccc(CCNC(=O)COc2ccc(S(=O)(=O)NC3CCCCC3)cc2Cl)cc1`: the Potency is 35.5 µM (active). The result for `COCCn1c(N)c(C(=O)NCC2CCCO2)c2nc3ccccc3nc21` (stereo unspecified) reads “inactive”; that for `Cc1ccccc1C(=O)OC1CCN(C)CC1`, “inactive”; that for `CCOCCCNC(=O)c1ccc2nc(-c3ccc(OC)c(OC)c3)c(-c3ccc(OC)c(OC)c3)nc2c1`, “inactive”. Turning to `O=C(C[C@H]1C[C@H](C(=O)N2CCCCC2)[C@@]2(CCc3ccccc3)c3[nH]c4cc(-c5ccco5)ccc4c3CCN2C1=O)NCCN1CCOCC1`, the Potency is 31.6 µM (active). On to `CCN(CC)Cc1c(O)c(Cl)cc2c(C)c(C)c(=O)oc12`, for which the Potency entry was “inactive”. The result for `O=C(Cc1nc2ccccc2nc1O)c1ccccc1` reads “inactive”; that for `O=C(Cn1c(=O)c(=O)n(Cc2ccccc2)c2ccc(Cl)cc21)NCC1CCCO1` (stereo unspecified), “inactive”.

For the compound `Oc1ccc2nnc3c(Br)cnn3c2c1`, the Potency result was “inactive”. For `O=C(COC(=O)c1cnc(Cl)c(Cl)c1)c1ccc(F)cc1`, the Potency result is “inactive”. The result for `Cc1nc(NN)c2c3c(sc2n1)COC(C)(C)C3` reads “inactive”. As to `Cc1ccc(S(=O)(=O)NC(C(=O)Oc2cc3oc(=O)cc(C)c3cc2Cl)C(C)C)cc1` (stereo unspecified), the Potency entry is “inactive”. The result for `COc1ccc(-c2cc3ccc(O)c(CN4CCC(C)CC4)c3oc2=O)cc1OC` reads “inactive”. The result for `CCc1ccc(C(=O)Cn2ccsc2=N)cc1` reads “inactive”. With `Cc1nc(NC(=O)CSc2nnc(C3CC3)n2C)sc1C` the entry was “inactive”; with `COc1ccc(CN=C(Nc2ccccc2)SC2CC(=O)NC2=O)cc1` (stereo unspecified), “inactive”; with `Cc1ccc(-n2cc(CNCCCN3CCCC3=O)c(-c3ccc(F)cc3)n2)cc1`, 25.1 µM (active).

As to `O=S(=O)(NCc1csc(-c2cccs2)n1)c1ccc(Cl)cc1`, the Potency result is “inactive”. Regarding `N#C/C(=C(/O)C(Cl)(Cl)Cl)c1nc2ccccc2[nH]1`, the Potency result is “inactive”. With `COc1cc(Br)cc(/C=N/NC(=O)Cc2ccccc2)c1O` the entry was “inactive”. With `COc1ccc(-c2cc(C(F)(F)F)n3nc(-c4ccccc4)cc3n2)cc1OC` the entry was “inactive”; with `Cc1ccc(CC2(C)C(=O)Nc3ccc(OC(F)(F)F)cc32)cc1` (stereo unspecified), 39.8 µM (active). With `C/N=c1\scc(-c2ccc(OC)cc2)n1/N=C(\C)c1cccnc1` the entry was “inactive”; with `Cc1ccc([C@H]2C[C@@H](O)[C@H](n3cc(-c4ccc(F)cc4)nn3)CN2C(=O)C2CCCCC2)cc1`, 22.4 µM (active).

Regarding `N=C(NOC(=O)c1ccc2ccccc2c1)c1ccccc1Cl`, the Potency was 39.8 µM (active).
